Screening results deposited in PubChem BioAssay by several laboratories.
Mcl1-Bid inh: disrupts binding of human Mcl-1 to Bid peptide | Q07820 | TR-FRET Mcl-1/Bid-Dy647 peptide binding, 1536-well | inhibition, % at 21.7 µM | hit rate 0.97% among 220,000;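 active = compounds that cut the binding signal by more than half at the single screening dose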;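 also: His-tagged Mcl-1 with europium anti-His antibody binding Bid BH3 peptide; 0% = Mcl-1 plus peptide wells and 100% = peptide-only wells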
Target sequence (Q07820 whole entry, looked up): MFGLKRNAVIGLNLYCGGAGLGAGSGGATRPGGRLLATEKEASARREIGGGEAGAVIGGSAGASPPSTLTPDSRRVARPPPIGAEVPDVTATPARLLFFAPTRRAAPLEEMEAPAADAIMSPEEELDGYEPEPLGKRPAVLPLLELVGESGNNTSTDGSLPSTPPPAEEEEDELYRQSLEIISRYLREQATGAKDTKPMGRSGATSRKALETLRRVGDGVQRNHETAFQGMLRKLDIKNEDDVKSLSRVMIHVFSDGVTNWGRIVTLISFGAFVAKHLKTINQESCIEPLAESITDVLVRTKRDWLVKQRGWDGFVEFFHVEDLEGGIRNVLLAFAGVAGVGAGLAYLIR
MCL1 BIM primary: inhibitors of human MCL1 binding to BIM-BH3 peptide; Q07820; GST-MCL1 / FITC-Bim-BH3 fluorescence polarization; inhibition, % at 10.9 µM; hit rate 0.68% among 320,000; AID 2057;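 active = inhibition above the mean inhibition of all tested compounds plus 3 SD, set per campaign, cut at about 40% in these data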;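 also: 0% = DMSO wells and 100% = unlabeled Bim-BH3 peptide control; higher means more loss of mP so more displacement of Bim peptide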
Bim-Mcl-1: human Bim-Mcl-1 interaction inhibition. Bead-based flow cytometry, Bim peptide-Mcl-1 binding. hit rate 0.1% among 190,000. inhibition, % at 10 µM. Q07820. AID 1009; in the data active = inhibition above about 40%;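 also: 0% = no compound tracer wells and 100% = peptide blocker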
Mcl1-Noxa inh: disrupts binding of human Mcl-1 to Noxa peptide. Q07820. TR-FRET Mcl-1/Noxa peptide binding, 2 h. inhibition, % at 21.7 µM. hit rate 1.5% among 220,000. AID 1022;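 active = compounds that cut the protein-peptide binding signal by more than 50% relative to plate controls in a single-dose test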;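 also: His-tagged Mcl-1 with rhodamine Noxa BH3 peptide and terbium anti-His antibody; 0% = Mcl-1 plus Noxa peptide wells and 100% = peptide-only wells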
14-3-3 Bad inh: disrupts binding of bovine 14-3-3 zeta to phospho-Bad peptide; P63103; TR-FRET 14-3-3zeta/Dy647-pBad peptide displacement, 1 h; inhibition, % at 21.7 µM; hit rate 0.71% among 220,000;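 active = inhibition above about 70%, limit read from the data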;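 also: 0% = full 14-3-3 plus peptide FRET controls and 100% = background without 14-3-3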
Target sequence (P63103 whole entry, looked up): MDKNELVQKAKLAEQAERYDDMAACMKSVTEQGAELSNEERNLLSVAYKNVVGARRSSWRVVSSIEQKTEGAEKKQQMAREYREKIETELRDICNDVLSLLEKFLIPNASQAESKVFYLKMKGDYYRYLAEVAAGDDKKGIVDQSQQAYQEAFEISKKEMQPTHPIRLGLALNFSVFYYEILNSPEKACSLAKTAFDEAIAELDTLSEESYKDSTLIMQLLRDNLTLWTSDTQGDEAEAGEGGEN
* marks the source's active call; other numbers are inactive results; [ ] = another dose, or the depositor's remark. Compounds with a hit are over-represented: about 2.5% of the library has one in this group of screens.

Screening Cc1c(N2C(=O)/C(=C\C3CC=CCC3)SC2=S)c(=O)n(-c2ccccc2)n1C (configuration not stated) returned Mcl1-Bid inh -28, MCL1 BIM primary 9, Bim-Mcl-1 -2, Mcl1-Noxa inh 4 and 14-3-3 Bad inh 7.
For CCc1ccccc1NC(=O)C1CCCN1C(=O)NCc1ccccc1 (configuration not stated) the results were MCL1 BIM primary 0.
CCOC(=O)c1c(CN2CCN(C)CC2)oc2ccc(OC)cc12 was read as Mcl1-Bid inh 41, MCL1 BIM primary -2, Bim-Mcl-1 -2, Mcl1-Noxa inh 12 and 14-3-3 Bad inh 79*.
For CCN(CCO)c1ccc(-n2c(N)c(C(=O)OC)c3nc4ccccc4nc32)cc1 the results were Mcl1-Bid inh 6, MCL1 BIM primary 5, Bim-Mcl-1 -2, Mcl1-Noxa inh 52* and 14-3-3 Bad inh 87*.
O=C(COC(=O)c1ccc(N2CCOCC2)c([N+](=O)[O-])c1)Nc1ccc2c(c1)OCO2 was read as Mcl1-Bid inh -1, MCL1 BIM primary 0, Bim-Mcl-1 1, Mcl1-Noxa inh -2 and 14-3-3 Bad inh 20.
Screening Cc1ccc(NC2=C(Cl)C(=O)c3ccccc3C2=O)cc1 returned Mcl1-Bid inh -3, MCL1 BIM primary 1, Bim-Mcl-1 23, Mcl1-Noxa inh 20 and 14-3-3 Bad inh -1.
Screening Cc1ccc(C(=O)C[n+]2cccc3cc(C)ccc32)cc1 returned Mcl1-Bid inh -13, MCL1 BIM primary 9, Bim-Mcl-1 2, Mcl1-Noxa inh 27 and 14-3-3 Bad inh -1.
`COC(=O)c1ccc(-c2ccc(C(c3c(C)[nH][nH]c3=O)c3c(C)[nH][nH]c3=O)o2)cc1` gave Mcl1-Bid inh -74, MCL1 BIM primary 4, Bim-Mcl-1 6, Mcl1-Noxa inh 68* and 14-3-3 Bad inh 3.
For COCC(=O)Nc1ncc(S(=O)(=O)c2ccc([N+](=O)[O-])cc2)s1 the results were Mcl1-Bid inh 68*, MCL1 BIM primary 5, Bim-Mcl-1 -1, Mcl1-Noxa inh 0 and 14-3-3 Bad inh 10.
For COC(=O)C1=C(C(=O)OC)[C@@H]2N(C)c3ccccc3[C@@]23C[C@@H](CO)N=C3N1 the results were MCL1 BIM primary 12.
Screening CSCCC(NS(=O)(=O)c1ccccc1F)C(=O)NCC(c1ccc(F)cc1)N1CCOCC1 (configuration not stated) returned MCL1 BIM primary -1.
For CN(Cc1ccccc1)C(=O)C1CCN(Cc2ccc(F)cc2)CC1 the results were Mcl1-Bid inh 55*, MCL1 BIM primary 7, Bim-Mcl-1 -2, Mcl1-Noxa inh 9 and 14-3-3 Bad inh 23.
`COc1ccc(-c2nn(-c3ccccc3)cc2/C=N/Nc2ccc(S(N)(=O)=O)cc2[N+](=O)[O-])cc1OC` gave Mcl1-Bid inh -57, MCL1 BIM primary -6, Bim-Mcl-1 0, Mcl1-Noxa inh 51* and 14-3-3 Bad inh 22.
For COc1cccc(C(=O)NC(=O)Nc2cc(C)on2)c1 the results were Mcl1-Bid inh 0, MCL1 BIM primary 4, Bim-Mcl-1 -5, Mcl1-Noxa inh -2 and 14-3-3 Bad inh -6.
For COc1cc(OC)nc(Oc2ccccc2/C=N/O)n1 the results were MCL1 BIM primary 3.
For CC(C)C(=O)Nc1ccc(NC(=O)c2cccc(F)c2)cn1 the results were Mcl1-Bid inh 22, MCL1 BIM primary 6, Bim-Mcl-1 5, Mcl1-Noxa inh 7 and 14-3-3 Bad inh 76*.
CCCN1CC=C2C(C#N)=C(N)C(C#N)(C#N)C(c3cccc(OC)c3OC)C2C1 (configuration not stated) was read as Mcl1-Bid inh -54, MCL1 BIM primary 140*, Bim-Mcl-1 -5, Mcl1-Noxa inh -39 and 14-3-3 Bad inh -12.
`CCOC(=O)c1c(NC(=O)c2cc(-c3ccc(Cl)s3)nc3ccccc23)sc(C(N)=O)c1C` gave Mcl1-Bid inh 61*, MCL1 BIM primary 2, Bim-Mcl-1 -5, Mcl1-Noxa inh 19 and 14-3-3 Bad inh 72*[fluorescence artefact?].
For CCN(C(=O)COC(=O)c1cc(-c2ccc(C)o2)nc2ccccc12)C1CCS(=O)(=O)C1 (configuration not stated) the results were Mcl1-Bid inh 21, MCL1 BIM primary 33, Bim-Mcl-1 -1, Mcl1-Noxa inh 68* and 14-3-3 Bad inh 5.
For O=C1c2ccccc2C(=O)c2c([N+](=O)[O-])ccc(O)c21 the results were Mcl1-Bid inh -21, MCL1 BIM primary 5, Mcl1-Noxa inh 32 and 14-3-3 Bad inh 7.
Screening N#Cc1c(/N=C/c2ccco2)oc(-c2ccccc2)c1-c1ccccc1 returned Mcl1-Bid inh 3, MCL1 BIM primary -2, Bim-Mcl-1 -1, Mcl1-Noxa inh 20 and 14-3-3 Bad inh 93*[fluorescence artefact?].
COC(=O)c1cc(C(=O)OC)cc(N2C(=O)CC(Sc3nc(C)cc(C)n3)C2=O)c1 (configuration not stated) was read as Mcl1-Bid inh -11, MCL1 BIM primary 5, Bim-Mcl-1 2, Mcl1-Noxa inh 8 and 14-3-3 Bad inh 9.
For c1ccc(CSC2=NNC(c3ccccn3)S2)cc1 (configuration not stated) the results were Mcl1-Bid inh -92, MCL1 BIM primary 8, Mcl1-Noxa inh -91 and 14-3-3 Bad inh 3.
For Cc1cc(C)c2c(c1)[C@@H]1C=CC[C@@H]1[C@H](c1ccc(S(=O)(=O)N3CCOCC3)cc1)N2 the results were Mcl1-Bid inh 17, MCL1 BIM primary 25, Bim-Mcl-1 6, Mcl1-Noxa inh 67* and 14-3-3 Bad inh -4.
For CC1(C)CC(C(N)=S)CCO1 (configuration not stated) the results were Mcl1-Bid inh -38, MCL1 BIM primary 2, Mcl1-Noxa inh -6 and 14-3-3 Bad inh -24.
COc1ccc(-c2n[nH]c(=S)n2CC(C)C)cc1 was read as Mcl1-Bid inh -32, MCL1 BIM primary -10, Bim-Mcl-1 0, Mcl1-Noxa inh -7 and 14-3-3 Bad inh 7.
Screening Cc1ccc(-n2c(N)cc(=O)nc2SCC(=O)N2CCN(c3ccccc3)CC2)cc1 returned MCL1 BIM primary 11.
Screening CC(C)NS(=O)(=O)c1ccc(OCC(=O)Nc2ccc(F)cc2)cc1 returned Mcl1-Bid inh -11, MCL1 BIM primary 4, Bim-Mcl-1 58*, Mcl1-Noxa inh 13 and 14-3-3 Bad inh -4.
`COc1ccc(S(=O)(=O)Nc2ccc(O)c(Sc3ncn[nH]3)c2)cc1` gave Mcl1-Bid inh -34, MCL1 BIM primary 12, Bim-Mcl-1 -2, Mcl1-Noxa inh 31 and 14-3-3 Bad inh -14.
Screening CC(=O)NC1=C(NC2CCS(=O)(=O)C2)C(=O)c2ccccc2C1=O (configuration not stated) returned Mcl1-Bid inh -16, MCL1 BIM primary 20, Bim-Mcl-1 3, Mcl1-Noxa inh 94* and 14-3-3 Bad inh -5.
Screening CCS(=O)(=O)N1CCN(c2ccc(C(=O)NC3C4CC5CC(C4)CC3C5)cc2[N+](=O)[O-])CC1 (configuration not stated) returned Mcl1-Bid inh 55*, MCL1 BIM primary -2, Bim-Mcl-1 -1, Mcl1-Noxa inh 1 and 14-3-3 Bad inh 3.
For CC1CCC(C(C)C)C(OCC(O)CN2CCN(Cc3ccccc3)CC2)C1 (configuration not stated) the results were Mcl1-Bid inh 35, MCL1 BIM primary -9, Bim-Mcl-1 -2, Mcl1-Noxa inh 35 and 14-3-3 Bad inh 74*.
